Data on nine compounds can be found in PubChem BioAssay (NCI).

Test systems include RPMI-8226 leukemia; OVCAR-8 ovarian; OVCAR-5 ovarian; OVCAR-4 ovarian; SK-OV-3 ovarian; IGROV1 ovarian; OVCAR-3 ovarian; HS 578T breast; NCI/ADR-RES ovarian; T-47D breast; BT-549 breast; MDA-MB-435 melanoma; SW-620 colon; MCF7 breast; HCT-116 colon; HCC-2998 colon; KM12 colon.
What all share (assay): NCI-60 one-dose screen, 48 h (100 = growth as untreated, 0 = no growth, -100 = all killed)
Details in all cases: 10 µM unless noted

Compounds without any hit were thinned out: in the full panel of roughly 83,000, 20% have a hit.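 48-hour exposure, single concentration, 96-well plates; percent growth endpoint where 0 means no net growth. Active: below 10.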 Unmarked numbers belong to inactive results. Calls of active or inactive are those of the source.

Consider `C=C(C)[C@@H]1CC[C@]2(C(=O)OCCCC[P+](c3ccccc3)(c3ccccc3)c3ccccc3)CC[C@]3(C)[C@H](CC[C@@H]4[C@@]5(C)CC[C@H](OC(=O)C(Cl)Cl)C(C)(C)[C@@H]5CC[C@]43C)[C@@H]12`, for which the growth in the assay with RPMI-8226 leukemia was -40% (active); with OVCAR-8 ovarian it was -1.54% (active); with OVCAR-5 ovarian it was -1.72% (active); in the assay with OVCAR-4 ovarian it was -0.103% (active); with SK-OV-3 ovarian, -5.89% (active); in the assay with IGROV1 ovarian, -23.3% (active). In addition, the growth was -42.7% (active) in the assay on OVCAR-3 ovarian; -0.621% (active) in the assay with HS 578T breast; 52.7% in the assay with NCI/ADR-RES ovarian; -14.3% (active) in the assay on T-47D breast; -71.6% (active) in the assay on BT-549 breast; -62.3% (active) in the assay with MDA-MB-435 melanoma. The growth is 0.909% (active) in the assay on SW-620 colon; 3.36% (active) in the assay on MCF7 breast; -76.3% (active) in the assay on HCT-116 colon; -62.8% (active) in the assay with HCC-2998 colon; -54.8% (active) in the assay on KM12 colon.
`COc1ccc2c(c1)OC13Oc4cc(OC)ccc4C=C1CCCCC3=C2`: the growth in the assay on RPMI-8226 leukemia was 97.8%; in the assay on OVCAR-8 ovarian, 92.5%; with OVCAR-5 ovarian, 104%; in the assay on OVCAR-4 ovarian, 104%; with SK-OV-3 ovarian it was 80.8%; in the assay on IGROV1 ovarian, 99.3%. Moreover, the growth in the assay with OVCAR-3 ovarian was 108%; in the assay with HS 578T breast it was 99.4%; in the assay with NCI/ADR-RES ovarian, 96.9%; with T-47D breast, 67.6%; with BT-549 breast, 92%; in the assay on MDA-MB-435 melanoma, 105%. The growth is 90.7% in the assay with SW-620 colon; 75.2% in the assay on MCF7 breast; 73.4% with HCT-116 colon; 97.7% in the assay with HCC-2998 colon; 94.8% with KM12 colon.
On to `COc1cc(-c2csc(NC(=O)Nc3ccc(C(F)(F)F)cc3)n2)cc(OC)c1OC`, for which the growth with RPMI-8226 leukemia was -11.5% (active); with OVCAR-8 ovarian, 3.06% (active); with OVCAR-5 ovarian it was 33%; in the assay with OVCAR-4 ovarian, 13.4%; in the assay on SK-OV-3 ovarian, -3.3% (active); with IGROV1 ovarian, 42.8%. Also, the growth with OVCAR-3 ovarian is 1.73% (active); in the assay with HS 578T breast, 6.93% (active); with NCI/ADR-RES ovarian, -1.59% (active); with T-47D breast, -3.68% (active); with BT-549 breast it was -8.1% (active); in the assay with MDA-MB-435 melanoma, -26.9% (active). For the same compound, the growth with SW-620 colon is 14.8%; in the assay on MCF7 breast, 0.456% (active); with HCT-116 colon it was 5.03% (active); in the assay with HCC-2998 colon, 19.3%; in the assay with KM12 colon, 7.27% (active).
`COc1ccc(/C=C(/C(=O)N2CCN(Cc3ccccc3)CC2)c2cc(OC)c(OC)c(OC)c2)cc1O`: the growth with RPMI-8226 leukemia is 66.9%; in the assay with OVCAR-8 ovarian, 80.1%; in the assay on OVCAR-5 ovarian, 99.9%; with OVCAR-4 ovarian it was 90.3%; with SK-OV-3 ovarian, 65.5%; in the assay on IGROV1 ovarian, 68.4%. Besides, the growth with OVCAR-3 ovarian is 30.8%; with HS 578T breast it was 65.1%; in the assay with NCI/ADR-RES ovarian, 71.7%; with T-47D breast, 77.2%; in the assay with BT-549 breast, 77.2%; in the assay with MDA-MB-435 melanoma it was 1.04% (active). The growth in the assay on SW-620 colon was 45.6%; in the assay on MCF7 breast it was 20.9%; with HCT-116 colon, 32%; in the assay on HCC-2998 colon it was 95.8%; in the assay on KM12 colon it was 55.9%.
As for `C=C1C(=O)O[C@H]2[C@H]1CC/C(COC(=O)CCCCC(=O)OC/C1=C/CC[C@@]3(C)O[C@H]3[C@H]3OC(=O)C(=C)[C@@H]3CC1)=C\CC[C@@]1(C)O[C@@H]21`, the growth with RPMI-8226 leukemia was 5.66% (active); with OVCAR-8 ovarian it was 49.7%; in the assay with OVCAR-5 ovarian it was 115%; in the assay with OVCAR-4 ovarian, 82.3%; with SK-OV-3 ovarian, 85.6%; in the assay with IGROV1 ovarian, 39.4%. The growth in the assay with OVCAR-3 ovarian was 18.6%; in the assay with HS 578T breast, 82.7%; with NCI/ADR-RES ovarian it was 87.5%; with T-47D breast, 38.6%; in the assay on BT-549 breast, 61.1%; in the assay on MDA-MB-435 melanoma it was 56.2%. In addition, the growth in the assay on SW-620 colon was 25.1%; with MCF7 breast it was 21.3%; in the assay on HCT-116 colon, 3.28% (active); in the assay on HCC-2998 colon it was 100%; in the assay with KM12 colon, 90.6%.
Turning to `Cc1ccccc1NC(=O)c1sc2nc(C)c(C(C)O)cc2c1N` (stereo not drawn), the growth was 64.1% in the assay on RPMI-8226 leukemia; 58.1% in the assay on OVCAR-8 ovarian; 87.8% with OVCAR-5 ovarian; 92.9% in the assay with OVCAR-4 ovarian; 47.5% with SK-OV-3 ovarian; 57.6% in the assay with IGROV1 ovarian. Moreover, the growth in the assay with OVCAR-3 ovarian is 27.8%; with HS 578T breast, 53.3%; in the assay on NCI/ADR-RES ovarian it was 29.4%; in the assay with T-47D breast, 54%; in the assay on BT-549 breast, 57.8%; in the assay on MDA-MB-435 melanoma it was 1.71% (active). Besides, the growth is 36.8% in the assay on SW-620 colon; 21% with MCF7 breast; 22% in the assay with HCT-116 colon; 67.9% in the assay on HCC-2998 colon; 27.7% with KM12 colon.
For the compound `C#C[C@@]1(O)[C@@H](CO)O[C@@H](n2cc(Cl)c3c(N)ncnc32)[C@@H]1O`, the growth was -5.63% (active) in the assay on RPMI-8226 leukemia; -23% (active) with OVCAR-8 ovarian; 16.1% with OVCAR-5 ovarian; -4.32% (active) in the assay with OVCAR-4 ovarian; -10.3% (active) with SK-OV-3 ovarian; -17.5% (active) in the assay with IGROV1 ovarian. For the same compound, the growth was -10.1% (active) with OVCAR-3 ovarian; 5.45% (active) in the assay with HS 578T breast; -1.89% (active) in the assay with NCI/ADR-RES ovarian; -12.9% (active) with T-47D breast; -32.9% (active) in the assay with BT-549 breast; -12.3% (active) in the assay with MDA-MB-435 melanoma. In addition, the growth in the assay with SW-620 colon is 2.67% (active); in the assay with MCF7 breast it was -40.6% (active); in the assay on HCT-116 colon it was 4.58% (active); in the assay on HCC-2998 colon it was -33.8% (active); in the assay with KM12 colon, 1.42% (active).
For `C=C1C(=O)O[C@H]2[C@H]1CC/C(COC(=O)Nc1nc3ccccc3[nH]1)=C\CC[C@@]1(C)O[C@@H]21`, the growth in the assay on RPMI-8226 leukemia was 31.6%; in the assay with OVCAR-8 ovarian, 80.8%; in the assay on OVCAR-5 ovarian, 127%; with OVCAR-4 ovarian, 81.3%; in the assay on SK-OV-3 ovarian, 89.1%; in the assay with IGROV1 ovarian, 27.9%. In addition, the growth with OVCAR-3 ovarian is 17.3%; in the assay on HS 578T breast, 94.5%; with NCI/ADR-RES ovarian, 92.1%; with T-47D breast it was 50.3%; in the assay on BT-549 breast, 77.3%; in the assay with MDA-MB-435 melanoma it was 45.8%. Besides, the growth in the assay with SW-620 colon is 16.4%; with MCF7 breast it was 20.1%; in the assay on HCT-116 colon, 12%; with HCC-2998 colon, 102%; in the assay on KM12 colon it was 94.9%.
Take `COc1cc(/C=C/C(=O)c2ccc(NC(=O)CSc3nnc(-c4cc(OC)c(OC)c(OC)c4)n3-c3ccccc3)cc2)cc(OC)c1OC`: the growth in the assay with RPMI-8226 leukemia was -13.1% (active); in the assay with OVCAR-8 ovarian, 10%; in the assay on OVCAR-5 ovarian it was 61.4%; in the assay with OVCAR-4 ovarian, 54.8%; with SK-OV-3 ovarian, 38%; in the assay with IGROV1 ovarian, 7.57% (active). For the same compound, the growth is -17.8% (active) in the assay with OVCAR-3 ovarian; 83.1% in the assay with HS 578T breast; 44.3% with NCI/ADR-RES ovarian; 50.3% in the assay on T-47D breast; -19.6% (active) in the assay on BT-549 breast; -36.1% (active) with MDA-MB-435 melanoma. Moreover, the growth in the assay with SW-620 colon was -76.4% (active); with MCF7 breast, 11.2%; with HCT-116 colon, -80.6% (active); with HCC-2998 colon, -91.8% (active); in the assay on KM12 colon, -6.65% (active).
